# Measurements reported in PubChem BioAssay (NCI).
# “And” between values parts separate entries of the source, which are not always exact repeats. Equal entries are not always repeated. This is part of a sample that, as a whole, favours compounds with a hit. Of some 79,000 tested, about 15% had one in any assay. Unmarked numbers belong to inactive results. The source made the active and inactive calls. Cut-off read from the data, not from the text of the source: active = growth inhibition above about 70%; inactive = the rest.
# What was measured:
# [1] = NCI Yeast Anticancer Drug Screen. Data for the rad50 strain (AID 155);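 note: 0% = growth of vehicle-only cultures of the same strain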; conditions: S. cerevisiae rad50 strain growth inhibition; at 50.0 µM; stronger effect = higher value
# Method in brief: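 Genetically altered yeast (DNA repair pathway); compound treatment; growth inhibition vs vehicle ctrl.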
# [2] = NCI Yeast Anticancer Drug Screen. Data for the mec2-1 strain (AID 157); conditions: S. cerevisiae mec2-1 strain, at 50.0 µM, stronger effect = higher value
# Method in brief: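 Each compound was tested on mec2-1 yeast, a strain altered in DNA damage repair or cell cycle control. Growth inhibition is reported relative to vehicle.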
# [3] = NCI Yeast Anticancer Drug Screen. Data for the sgs1 mgt1 strain (AID 161);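 note: 0% = growth of cultures given vehicle only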; conditions: S. cerevisiae sgs1 mgt1 strain, at 50.0 µM, stronger effect = higher value
# Method in brief: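 Mutant yeast exposed to compound; growth scored against vehicle-only wells.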
# [4] = NCI Yeast Anticancer Drug Screen. Data for the cln2 rad14 strain (AID 165);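 note: 0% = growth equal to vehicle treated cultures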; conditions: S. cerevisiae cln2 rad14 strain, at 50.0 µM, stronger effect = higher value
# Method in brief: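 Test compounds were added to cln2 rad14 yeast cultures; inhibition of growth was then determined by comparison with vehicle treatment.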
# [5] = NCI Yeast Anticancer Drug Screen. Data for the bub3 strain (AID 167); conditions: S. cerevisiae bub3 mutant strain, at 50.0 µM, stronger effect = higher value
# Method in brief: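 Yeast carrying a defined mutation is treated with each compound, and growth is compared with that of vehicle-exposed cells to give inhibition.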
# [6] = NCI Yeast Anticancer Drug Screen. Data for the mlh1 rad18 strain (AID 175); conditions: S. cerevisiae mlh1 rad18 strain growth inhibition; at 50.0 µM; stronger effect = higher value
# Method in brief: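 Inhibition values reflect reduced growth of mutant yeast versus vehicle-treated controls following compound exposure; the mutations affect DNA damage repair.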
SMILES,growth inhibition [1],growth inhibition [2],growth inhibition [3],growth inhibition [4],growth inhibition [5],growth inhibition [6]
COc1ccc(CC(N)c2ccccc2)cc1 (configuration not stated),8.25%,18.1%,6.4%,10.2%,12.8%,-3.5%
C[CH2][Sn]1([CH2]C)[O]C(=O)[O][Sn]([CH2]C)([CH2]C)[O]1,-30.1%,0.95%,-30.2%,-5.05%,-6.05%,-53.3%
Cc1ccc(N)c(C)c1,-2.05%,-5.65%,-1.5%,-3.8%,3.2%,-13.2%
CC12CCC(O)CC1CCC1C2CCC2(C)C(C3=CC(=O)OC3)CCC12O (configuration not stated),-42.8%,-33.6%,-18.8%,-10.2%,-23.2%,-20.1%
CCCCCCCCCCOC(=O)CC(C)=O.CCCCCCCCCCOC(=O)CC(C)=O.[Ni+2],-37.5%,-9.3%,-26.4%,-45.1%,2.3%,-39%
Cc1cc(N(CCCl)CCCl)ccc1C=Nc1ccccc1F,8.3%,-5.4%,3.6%,-40.4%,6.85%,0.5%
C=CCC1(/C(=C\CC)CCC)C(=O)NC(=O)NC1=O,15.1%,-0.3%,1.75%,-32%,-0.2%,12.3%
O=C(O)c1ccccc1N=Nc1ccc(N(CCCl)CCCl)cc1,21.6% and 13.4%,14.2% and -11.7%,3.7% and -2.9%,10.8% and 20.6%,16.7% and -4.5%,31.1% and 8.15%
CCOS(=O)(=O)OCC,1.2%,-12.1%,4.25%,-0.45%,-10.8%,14.2%
COc1ccc(C=O)cc1,41.5%,-10.2%,-7.5%,-21.2%,0.8%,21.5%
c1ccc(N2CCNCC2)cc1 (tested in a mixture with another compound),-18.1% and 5.8%,6.7% and -16.3%,-26.1% and -5.8%,-4% and -48.5%,10.2% and 10.3%,-27.7% and -4.65%
CCOC(=O)c1cc(N(CCCl)CCCl)ccc1OC(=O)CC,3.95%,-6.9%,19.7%,-32.2%,5.85%,30.1%
COC(=O)C(CC(=O)N[N+](=O)[O-])NC(=O)C(CSC(c1ccccc1)(c1ccccc1)c1ccccc1)NC(=O)OCc1ccccc1 (configuration not stated),-3.4%,11.7%,-4.25%,-15.1%,-8.1%,29.3%
O=C(Nc1cc(S(=O)(=O)F)ccc1Cl)Oc1ccc([N+](=O)[O-])cc1,17.4%,53.2%,38.3%,11.3%,20.1%,32.5%
CCC1(CCNC(=O)CNC(C)=O)C(=O)NC(=O)NC1=O,3.3%,-6.45%,10.2%,-45.1%,10.9%,10.2%
C=CC(C)(C)C12CC3C(=O)N/C(=C\c4cnc[nH]4)C(=O)N3C1Nc1ccccc12 (configuration not stated),-33.4%,-11%,8.15%,1.45%,-6.3%,-14.8%
CN(N=O)c1ccc([N+](=O)[O-])cc1,26.2%,26.4%,15.8%,18.2%,24.4%,28.1%
O=[N+]([O-])c1ncc[nH]1,6.75%,-19.7%,11.6%,3.1%,8.2%,14.9%
O=C(O)CNC(=O)c1ccc([As](=O)(O)O)cc1,21.1%,19.1%,-26.4%,10.2%,22.1%,15.3%

SMILES,growth inhibition [1],growth inhibition [2],growth inhibition [3],growth inhibition [4],growth inhibition [5],growth inhibition [6]
CCCCCCCCCCC[CH2][Hg][CH2]CCCCCCCCCCC,9.8%,-1.05%,4%,-4.65%,4.55%,-4.3%
CC(=O)OCCCn1nc(COC(N)=O)c2c1CC(C)CC2=O (configuration not stated),1%,-11.3%,-8.25%,-4.35%,-14.8%,3.65%
C1CC[N-]CC1.CC(=N\O)/C(C)=N/O.CC(=N\O)/C(C)=N/O.[CH2-]c1ccccc1.[Co+2],-3.75%,-0.9%,-13.4%,-36%,16.4%,-4.5%
C[P+](C)(C)C,15.6% and -6.8%,-17.2% and 7.3%,-6.6% and 1.45%,1.4% and -5.8%,12% and -17.4%,-26.9% and -6.85%
Cc1cccc(OCC2=NCCN2)c1C,2.95%,-4.4%,-8.45%,-57.1%,-4.55%,-25.6%
COc1ccc([Se]c2ccc(OC)cc2)cc1,0%,-15.5%,-7.15%,-13.6%,21.4%,-4.55%
CNC(=O)Oc1cccc2c1C(=O)OC2=O,-2.7%,4.25%,-6.55%,-25.1%,2.15%,7.1%
[C-]#[O+].[C-]#[O+].[C-]#[O+].[Ni].c1ccc([PH+](CC[PH+](c2ccccc2)c2ccccc2)CC[PH+](c2ccccc2)c2ccccc2)cc1,43.9%,38.5%,46.7%,32.8%,42.6%,46.3%
COc1ccc(-c2nc(-c3ccc(N=Cc4ccc(N(CCCl)CCCl)cc4)cc3)cs2)cc1,58%,11.4%,57%,27.1%,11.5%,42.6%
O=C1C(=O)c2ccccc2C(O)=C1CN(CCCl)CCCl,31.6%,17.9%,27.2%,-21.9%,30.8%,29.8%
COc1cc(CC[N+](C)(C)C)cc(OC)c1OC,4.95%,6.1%,7.85%,25.2%,9.5%,34.7%
NCCc1cc2c3c(c1)CCCN3CCC2,96.5% (active),96.5% (active),94.5% (active),88.7% (active),94.9% (active),98.2% (active)
CCN(CC)CCc1ccccn1,-13.4%,-15.5%,-7%,-8.8%,-14.4%,5.5%
CCOP(=O)(CC(=O)c1ccccc1)OCC,10.1%,1.25%,-18.1%,0.6%,-1.45%,20.8%
CCN(CC)C1=C(N(CC)CC)C(N(CC)CC)=C(N(CC)CC)C1=O.[C-]#[O+].[C-]#[O+].[C-]#[O+].[Fe],-45.6%,-13.2%,-22.1%,-2.65%,-16.6%,-33.8%
Cn1cccc1-c1cccnc1,-23.8% and -4.7%,-34.6% and -4.95%,-4.8% and -7.45%,10.7% and 0.7%,-19.3% and 0.05%,-12.7% and -9.15%
CCCCCCCCOC(=O)c1ccccc1C(=O)OCCCCCCCC,-0.95%,-3.35%,18.6%,9.25%,-3.95%,-5.5%
CCOC(=O)/C(=C/c1ccc[nH]1)P(=O)(OCC)OCC,-28.6%,-26.1%,-31.8%,5.65%,6.6%,-42.1%
